Measurements published in PubChem BioAssay AID2061323 (National Center for Advancing Translational Sciences (NCATS), 2025).
Results filed as inconclusive are left out. Calls of active or inactive are those of the source. The call rests on the fitted dose curve; in most records, active means well fitted inhibition curve with a large enough effect; inconclusive means small, poorly fitted or top-dose-only effect; inactive means flat fitted curve, though single readings scatter.

Assay: Identification of antibody-drug conjugate (ADC) payloads which are substrates of ATP-binding cassette drug efflux transporters: ABCG2-HEK293-R5 cell line
Conditions: ABCG2-HEK293-R5 viability, CellTiter-Glo ATP luminescence, 48 h
Description: Antibody-drug conjugates (ADCs) feature an antibody recognizing a specific protein joined to a potent toxic payload. Numerous antibody-drug conjugates have received FDA approval; however, clinical resistance arises. Resistance mechanisms include decreased expression or mutation of the antibody target, impaired payload release, or increased expression of ATP-binding cassette (ABC) efflux transporters associated with multidrug resistance. We therefore sought to characterize the interaction of ABC multidrug transporters with ADC payloads. We performed a high-throughput screen with 27 common ADC payloads using cells lines expressing ABC transporters P-glycoprotein (P-gp, encoded by ABCB1) or ABCG2 (encoded by ABCG2). Confirmatory assays were also performed using cells transfected to express P-gp, ABCG2, or MRP1 (encoded by ABCC1). Several commonly used ADC payloads were substrates of P-gp, including calicheamicin gamma1, monomethyl auristatin E, DM1, and DM4. All the pyrrolobenzodiazepines tested - SJG136, SGD-1882, SG2057, and SG3199 - were substrates of P-gp, ABCG2, and MRP1. […] These findings highlight the risk of transporter-mediated resistance with certain ADC payloads and underscore the importance of selecting payloads that evade ABC transporter recognition in future ADC development.
HEK-293 cells were transfected with empty vector (pcDNA) or vector containing the human ABCB1 (MDR-19), ABCG2 (R-5), or ABCC1 gene (MRP1) and were maintained in EMEM with 2 mg/mL G418 added to maintain transporter expression. The HeLa derivative KB-3-1 and the P-gp overexpressing KB-8-5-11 subline were maintained in DMEM; KB-8-5-11 additionally received 100 ng/mL colchicine. H460 parental cells were obtained from the Division of Cancer Treatment and Diagnosis Tumor Repository, National Cancer Institute at Frederick, MD and were cultured in RPMI. The ABCG2 expressing subline H460 MX20 was generated by selecting H460 cells in 20 nM mitoxantrone. Media in all cases was supplemented with 10% FBS and 1% penicillin-streptomycin. We explored 27 common ADC payloads, in two orthogonal, paired cell line sets-a drug selected and transfected set for each transporter--to identify substrates of the ABC transporters P-gp and ABCG2. Compounds were sourced from Levena Biopharma (San Diego, CA), Selleck Chem (Houston, TX), ChemieTek (Indianapolis, IN), or Microsource Discovery Systems (Gaylordsville, CT). Screening was performed as previously described. Briefly, cells were plated at a density of 500 cells/well in 1536 well plates with compounds added using a 1536-head pin tool (Kalypsys, San Diego CA). Cells were incubated with cytotoxic drugs and processed with CellTiter Glo reagent (Promega, Madison, WI) to determine viability after 48 hours. P-gp substrates were identified by comparing compound activity between paired sets of low-expressing (sensitive) and over-expressing (resistant) cell lines.

| SMILES | Potency |
| --- | --- |
| CCN[C@H]1CO[C@@H](O[C@H]2[C@H](O[C@H]3C#C/C=C\C#C[C@]4(O)CC(=O)C(NC(=O)OC)=C3/C4=C\CSSSC)O[C@H](C)[C@@H](NO[C@H]3C[C@H](O)[C@H](SC(=O)c4c(C)c(I)c(O[C@@H]5O[C@@H](C)[C@H](O)[C@@H](OC)[C@H]5O)c(OC)c4OC)[C@@H](C)O3)[C@@H]2O)C[C@@H]1OC | 3.8 nM (active) |
| CCN(C(C)=O)[C@H]1CO[C@@H](O[C@H]2[C@H](O[C@H]3C#C/C=C\C#C[C@]4(O)CC(=O)C(NC(=O)OC)=C3/C4=C\CSSSC)O[C@H](C)[C@@H](NO[C@H]3C[C@H](O)[C@H](SC(=O)c4c(C)c(I)c(O[C@@H]5O[C@@H](C)[C@H](O)[C@@H](OC)[C@H]5O)c(OC)c4OC)[C@@H](C)O3)[C@@H]2O)C[C@@H]1OC | 67.1 nM (active) |
| CC(C)(C)OC(=O)Nc1ccc2[nH]c(C(=O)N3C[C@@H](CCl)c4c3cc(O)c3ccccc43)cc2c1 | 33.6 nM (active) |
| COC(=O)c1cc2c3c(cc(O)c2[nH]1)N(C(=O)c1cc2cc(OC)c(OC)c(OC)c2[nH]1)CC3CCl (stereo not given) | 4.2 nM (active) |
| CN(C)CCOc1ccc2[nH]c(C(=O)N3C[C@@H](CCl)c4c3cc(O)c3ccccc43)cc2c1 | 1.7 nM (active) |
